The results in this text go back to PubChem BioAssay (NCI).

Compounds without any hit were thinned out: in the full panel of roughly 83,000, 20% have a hit.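 Activity criterion: percent growth below 10, measured after cells in 96-well plates were exposed to a single compound concentration for 48 hours.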 Unmarked numbers belong to inactive results. Activity calls are given as the source filed them.

The first assay relates to SN12C renal. Kind of assay: NCI-60 one-dose screen, 48 h (100 = growth as untreated, 0 = no growth, -100 = all killed). Particulars: 10 µM unless noted.
For `CCOC(=O)c1c(C)[nH]c2ccc(O)cc12`, the growth was 98.9%.

Turning to `CCC1CCCCN1C(=S)N/N=C(\C)c1ccccn1` (centres undefined), the growth was 7.07% (active).

Take `CC(/C=N/NC(N)=S)Cc1ccc(C(C)C)cc1` (centres undefined): the growth was 69.8%.

Turning to `Nc1ccc(C(=O)/C=C/c2ccccc2)cc1`, the growth is 98.4%.

As for `Cc1oc2c(C)c3oc(=O)cc(C)c3cc2c1CCl`, the growth was 67.8%.

Take `O=C(/C(Cl)=N/O)c1ccc(-c2ccccc2)cc1`: the growth is 103%.

As to `CC(C)c1ccc(Nc2n[nH]c(=S)s2)cc1`, the growth was 98.2%.

With `NC(=S)N/N=C\c1nccc2c(N)cccc12`, the growth was 8.66% (active).

Regarding `COc1cc2c(c(OC)c1OC)-c1ccc(NCc3ccccc3)c(=O)cc1[C@@H](NC(C)=O)CC2`, the growth was 20.3%.

For `CCCCCCCCCCCCCCCCSC(=NCC)NCC`, the growth is 18.6%.

Take `CN(Cc1ccccc1)c1ccc(SC#N)cc1`: the growth is 103%.

With `CC(=O)Nc1ccc(C(=O)CCl)cc1`, the growth is 90.6%.

On to `O=[N+]([O-])c1ccc(N2CCN(Cc3ccccc3)CC2)c2c1no[n+]2[O-]`, for which the growth was 19.1%.

For `CCOC(=O)NC(/C=C/c1ccccc1)NC(=O)OCC`, the growth is 99%.

On to `CCCCN(CCCC)CCCCCCCCCCO`, for which the growth is 107%.

As for `S=C1SCN(Cc2cccs2)CN1Cc1cccs1`, the growth was 98.7%.

`CCOC(=O)/C(=C\c1ccc2ccccc2c1)P(=O)(OCC)OCC`: the growth is 17%.

Regarding `Nc1ccc(Oc2ccccc2)c(Cl)c1`, the growth was 107%.

As for `COc1ccc(C(Cn2ccnc2)Sc2ccc(Cl)c(Cl)c2)cc1` (centres undefined), the growth was 88.6%.

As for `O=[N+]([O-])/C(=C/c1ccccc1)c1ccccc1`, the growth is 103%.

For `CCCCCCC1N=C(N)N=C(N)N1c1cccc(Cl)c1` (centres undefined), the growth was 26.8%.

With `O=C1C=CC(=O)N1C1CCCCCCCCCCC1`, the growth was 82.9%.

Regarding `Cc1nc(Sc2nc3ccc([N+](=O)[O-])cc3s2)sc1C`, the growth is -29.4% (active).

Turning to `Fc1ccc(NCCS)cc1`, the growth is 97.9%.

On to `OCCOSCCO`, for which the growth was 111%.

Turning to `COc1cc(OC)c(/C=C/c2c3ccccc3cc[n+]2C)c(OC)c1`, the growth was 14.2%.

In the case of `CC(C)(C)c1ccc(O)c(Br)c1`, the growth is 94.6%.

Take `O=C/C=C/c1ccc([N+](=O)[O-])cc1`: the growth was 102%.

Turning to `COc1ccc2nc3cc(Cl)ccc3c(NCCCCCN3CCCCC3)c2c1`, the growth is 10.3%.

Regarding `COc1cc(-c2ccc(-[n+]3nc(-c4ccc([N+](=O)[O-])cc4)nn3-c3ccc([N+](=O)[O-])cc3)c(OC)c2)ccc1-[n+]1nc(-c2ccc([N+](=O)[O-])cc2)nn1-c1ccc([N+](=O)[O-])cc1`, the growth is 2.95% (active).

For the molecule `O=C1C=CC(=O)N1c1cc(Cl)c(Cl)cc1Cl`, the growth is 104%.

Regarding `Nc1cccc2cccc([N+](=O)[O-])c12`, the growth was 107%.

As for `CCc1cnc2ccccc2c1/C=C/c1ccc(N(C)C)cc1`, the growth is 52.3%.

As for `O=[N+]([O-])c1ccc(C2N(Cc3ccc(Cl)cc3)CCN2Cc2ccc(Cl)cc2)cc1`, the growth is 90.7%.

Consider `Oc1ccc2c(c1)CCc1ccccc1-2`, for which the growth was 107%.

As for `COc1cc(/C=C2\SC(=S)N(/C=C/c3nc4ccccc4[nH]c3=O)C2=O)cc(OC)c1OC`, the growth is 98.2%.

For `CC(C)(C)CC(C)(C)c1ccc(OCCOCCSC(=N)N)cc1`, the growth was 55%.

The subject of the next assay is UO-31 renal. The assay is described as above. The following applies: 10 µM unless noted.
On to `CCOC(=O)c1c(C)[nH]c2ccc(O)cc12`, for which the growth was 72.3%.

Take `CCC1CCCCN1C(=S)N/N=C(\C)c1ccccn1` (centres undefined): the growth was -17.6% (active).

As for `CC(/C=N/NC(N)=S)Cc1ccc(C(C)C)cc1` (centres undefined), the growth was 45%.

With `Nc1ccc(C(=O)/C=C/c2ccccc2)cc1`, the growth is 62.1%.

`Cc1oc2c(C)c3oc(=O)cc(C)c3cc2c1CCl`: the growth was 47.6%.

With `O=C(/C(Cl)=N/O)c1ccc(-c2ccccc2)cc1`, the growth is 57.9%.

`CC(C)c1ccc(Nc2n[nH]c(=S)s2)cc1`: the growth was 83.7%.

As to `NC(=S)N/N=C\c1nccc2c(N)cccc12`, the growth was -8.44% (active).

In the case of `COc1cc2c(c(OC)c1OC)-c1ccc(NCc3ccccc3)c(=O)cc1[C@@H](NC(C)=O)CC2`, the growth was 34.4%.

As for `CCCCCCCCCCCCCCCCSC(=NCC)NCC`, the growth is -13.2% (active).

In the case of `CN(Cc1ccccc1)c1ccc(SC#N)cc1`, the growth is 37.7%.

As for `CC(=O)Nc1ccc(C(=O)CCl)cc1`, the growth is 54.2%.

As to `O=[N+]([O-])c1ccc(N2CCN(Cc3ccccc3)CC2)c2c1no[n+]2[O-]`, the growth was -78.1% (active).

Take `CCOC(=O)NC(/C=C/c1ccccc1)NC(=O)OCC`: the growth was 91.2%.

For `CCCCN(CCCC)CCCCCCCCCCO`, the growth was 81.3%.

As to `S=C1SCN(Cc2cccs2)CN1Cc1cccs1`, the growth was 88.8%.

Consider `CCOC(=O)/C(=C\c1ccc2ccccc2c1)P(=O)(OCC)OCC`, for which the growth was 12.4%.

For the molecule `Nc1ccc(Oc2ccccc2)c(Cl)c1`, the growth is 72.1%.

`COc1ccc(C(Cn2ccnc2)Sc2ccc(Cl)c(Cl)c2)cc1` (centres undefined): the growth was 45.2%.

As to `O=[N+]([O-])/C(=C/c1ccccc1)c1ccccc1`, the growth is 84.4%.

For `CCCCCCC1N=C(N)N=C(N)N1c1cccc(Cl)c1` (centres undefined), the growth is 93.4%.

Take `O=C1C=CC(=O)N1C1CCCCCCCCCCC1`: the growth was 60.4%.

`Cc1nc(Sc2nc3ccc([N+](=O)[O-])cc3s2)sc1C`: the growth is 23.5%.

Regarding `Fc1ccc(NCCS)cc1`, the growth was 84.7%.

For the molecule `OCCOSCCO`, the growth is 96.3%.

Turning to `COc1cc(OC)c(/C=C/c2c3ccccc3cc[n+]2C)c(OC)c1`, the growth is 75.5%.

Consider `CC(C)(C)c1ccc(O)c(Br)c1`, for which the growth was 86.5%.

Consider `O=C/C=C/c1ccc([N+](=O)[O-])cc1`, for which the growth was 84.2%.

Regarding `COc1ccc2nc3cc(Cl)ccc3c(NCCCCCN3CCCCC3)c2c1`, the growth was -40.6% (active).

Regarding `COc1cc(-c2ccc(-[n+]3nc(-c4ccc([N+](=O)[O-])cc4)nn3-c3ccc([N+](=O)[O-])cc3)c(OC)c2)ccc1-[n+]1nc(-c2ccc([N+](=O)[O-])cc2)nn1-c1ccc([N+](=O)[O-])cc1`, the growth is 6.95% (active).

For `O=C1C=CC(=O)N1c1cc(Cl)c(Cl)cc1Cl`, the growth is 76.7%.

As for `Nc1cccc2cccc([N+](=O)[O-])c12`, the growth is 74.7%.

As to `CCc1cnc2ccccc2c1/C=C/c1ccc(N(C)C)cc1`, the growth is 44.6%.

On to `O=[N+]([O-])c1ccc(C2N(Cc3ccc(Cl)cc3)CCN2Cc2ccc(Cl)cc2)cc1`, for which the growth is 48.5%.

Regarding `Oc1ccc2c(c1)CCc1ccccc1-2`, the growth is 90.3%.

With `COc1cc(/C=C2\SC(=S)N(/C=C/c3nc4ccccc4[nH]c3=O)C2=O)cc(OC)c1OC`, the growth was 2.14% (active).

For `CC(C)(C)CC(C)(C)c1ccc(OCCOCCSC(=N)N)cc1`, the growth was 53.2%.
